Bioassay records from PubChem.
Giardia kill – Small Molecules that selectively kill Giardia lamblia: qHTS; Giardia lamblia trophozoite viability; activity change, % at 7.66 µM, hits read low; 340,000 compounds, 0.15% hits; AID 540267, 2011; in the data active = activity change below about -80%; inconclusive = between about -30% and that limit;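 also: parasites exposed to compound for two days anaerobically before the ATP read; % is scaled to controls: 0 for no effect and ±100 for the full control effect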
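Each well holds 100 Giardia trophozoites and compound. After two days (48 hrs) at 37 deg C in anaerobic conditions, ATP is quantified by luminescence.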
B2AR arrestin – qHTS assay of beta-arrestin-biased ligands of beta2-adrenergic receptor; AID 492947, 2010; 330,000 compounds, 0.02% hits; beta-arrestin recruitment to beta2AR, cell-based reporter; Potency, µM (highest dose often 46.1 µM), without a hit: at the top dose activation, usual class: activators; Beta-2 adrenergic receptor (Homo sapiens), P07550;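 also: potency is read from the fitted curve at half-maximal effect; 0% = DMSO controls and full agonism = EC100 isoproterenol or metaproterenol; nearly all actives have a fitted effect of over 65% in size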
uPA surface inh – qHTS for Inhibitors of Cell Surface uPA Generation; cell surface uPA generation assay, qHTS; Potency, µM (doses to about 38.3 µM), for the others: at the highest dose activity change, negative = inhibition, most hits filed as inhibitors; 330,000 compounds, 0.31% hits; active = well fitted inhibition curve with a large enough effect; inconclusive = small, poorly fitted or top-dose-only effect; inactive = no such curve, though single readings can be large or run the other way; tested in mouse RAW 264.7 cells; also: potency is read from the fitted curve at half-maximal effect; % is scaled to controls: 0 for no effect and ±100 for the full control effect; nearly all actives have a fitted effect of over 55% in size
Mito fusion act – qHTS Assay for Small Molecule Inhibitors of Mitochondrial Division or Activators of Mitochondrial Fusion; S. cerevisiae fusion-defective mutant growth rescue, CellTiterGlo 48 h; Potency, µM (series often up to 46.1 µM), inactives show top-dose growth rescue (activation), actives largely listed as activators; 320,000 compounds, 0.23% hits; AID 485298, 2010; also: potency is read from the fitted curve at half-maximal effect; % of control where 0% means no effect; nearly all actives have a fitted effect of over 45% in size
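Compounds are tested for their ability to restore growth of mitochondrial fusion-defective yeast strains at non-permissive 37C in YPEG medium over 48 hours. Viability is quantified by luciferase luminescence.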
ClpP mod – qHTS Assay for Activators of ClpP; 340,000 compounds, 1.9% hits; Potency, µM (titrated, usually from 57.5 µM), for inactives: at the highest dose activity change, negative = active; purified B. subtilis ClpP, FRET peptide cleavage, 20 min; AID 651965, 2013; active = well fitted falling curve with a large enough effect; inconclusive = small, poorly fitted or top-dose-only effect; inactive = no such curve, though single readings can be large or run the other way; also: potency is read from the fitted curve at half-maximal effect; the source files actives as falling curves though it sought activators and does not explain the sign; nearly all actives have a fitted effect of over 65% in size
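Purified B. subtilis ClpP, 10 microg/mL final in Tris/HCl pH8 with KCl, BSA, glycerol and Tween-20, cleaved an Abz/nitrotyrosine-quenched decapeptide. Fluorescence (ex 320, em 430) was read at 0 and 20 min at room temperature. Delta was normalized to 5.8 microM ADEP and DMSO/no-enzyme controls.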
p53 reactivator – qHTS assay for re-activators of p53 using a Luc reporter; H1299 p53-A138V BP100-luciferase reporter, luminescence, 24 h; Potency, µM (series often up to 92.2 µM), for the others: at the highest dose activity change, positive = activation, hits mostly activators; 320,000 compounds, 0.063% hits; also: potency is read from the fitted curve at half-maximal effect; % of control where 0% means no effect; nearly all actives have a fitted effect of over 45% in size
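H1299 (p53-null), stable ts p53-A138V + BP100-Luc; 1000 cells/well, Opti-MEM/10% FBS; cpd 4 pt, 1:5; 24 h, 37 deg C, 5% CO2; detection reagent 10 min RT; luminescence.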
ClpP validation – qHTS Assay for Activators of ClpP: Hit Validation of Inhibitors; shares compounds with ClpP mod; purified B. subtilis ClpP, FRET-FV substrate cleavage, 20 min; Potency, µM (top dose mostly 57.5 µM), for the others: at the highest dose activity change, negative = inhibition, hits mostly inhibitors; 470 compounds, 40% hits; AID 743245, 2014; also: potency is read from the fitted curve at half-maximal effect; % is scaled to controls: 0 for no effect and ±100 for the full control effect; nearly all actives have a fitted effect of over 70% in size
* hit, by the source's call; ? = inconclusive; . = no result given. In the library only some 2.1% were active in any assay of this set; here they are far more common. Unless noted, calls follow the shape of the dose curve; as a rule, active = well fitted curve in the direction sought with a large enough effect; inconclusive = small, poorly fitted or top-dose-only effect, or another doubt; inactive = no such curve, though single readings can be large; an effect the other way counts as inactive or inconclusive.

SMILES	Giardia kill	B2AR arrestin	uPA surface inh	Mito fusion act	ClpP mod	p53 reactivator	ClpP validation
CCc1ccc(OC(C)C(=O)N2CCC(c3nc4ccccc4s3)CC2)cc1 (centres undefined)	.	.	.	.	-3%	.	.
Cc1cccc(C)c1NC(=O)C(c1ccc(-c2ccccc2)cc1)n1c(=O)c(-c2cc3ccccc3[nH]2)nc2ccccc21 (centres undefined)	.	.	.	.	40%	.	11%
CCC1(C)Cc2ccccc2-c2nc3n(c(=O)c21)CCS3 (centres undefined)	-24	-1%	-21%	29%	?	-6%	.
Nc1c(C(=O)Nc2cccc(Cl)c2Cl)sc2nc(-c3cccnc3)ccc12	-3	0%	2%	-2%	4µM*	12%	0%
O=C(Nc1cccc(Cl)c1Cl)c1cc(S(=O)(=O)NCc2ccc3c(c2)OCO3)ccc1F	.	.	.	.	56%	.	?
C=CCNc1nc(NCCOC)c2sc(-c3ccccc3)cc2n1	.	.	.	.	-23%	.	.
COc1ccc(C(=O)Nc2nnc(-c3cccs3)s2)cc1	-15	0%	-10%	4%	93%	31%	17µM*
O=C(COc1ccccc1F)Nc1c(C(=O)Nc2cccc(F)c2)oc2ccccc12	.	.	.	.	79%	.	?
CC1Cc2cc(S(=O)(=O)CCC(=O)Nc3ccc(F)cc3Cl)ccc2N1C(=O)C1CC1 (centres undefined)	.	.	.	.	0%	.	.
COc1cccc(-c2cn3c(n2)sc2cc(C(=O)NC4CCCCCC4)ccc23)c1	.	.	.	.	4µM*	.	24µM*
O=C(CCOc1ccccc1)Nc1ccc(Br)cc1	-15	1%	4%	2%	7.9µM*	.	0%
Cc1cc(C)cc(NC(=O)C2CCN(S(=O)(=O)c3cccc(-c4noc(C)n4)c3)CC2)c1	.	.	.	.	0%	.	.
COc1cccc(CNC(=O)c2ccc(-c3nc(CS(=O)(=O)c4ccccc4)c(C)o3)cc2)c1	.	.	.	.	4%	.	.
CCCCNC(=O)c1[nH]c(C2CCNCC2)nc1-c1cccc(C(F)(F)F)c1	.	.	.	.	-13%	.	.
Cc1ccc(S(=O)(=O)N2CCN(C(=O)CN3CCCSc4ccccc43)CC2)cc1	-4	0%	1%	8%	40%	1%	-3%
COc1ccc2cc3cc(C(=O)Nc4ccccc4C)oc3nc2c1	.	.	.	.	39%	.	15µM*
COc1ccc(-c2nc(CNC(=O)Nc3ccccc3)c(C)o2)cc1	.	.	.	.	-28%	.	.
COc1cc(-c2nc(-c3ccccc3)c(-c3ccc(F)cc3)[nH]2)cc2c1OCO2	-9	3%	2%	-8%	10µM*	-2%	22µM*
CCOc1ccc(/C=N/NC(=O)c2c(C)n(C)c3ccc(OC)cc23)cc1	4	-1%	-8%	-5%	6%	-1%	.
CC1(C)Cc2c(cnn2-c2ccccc2)-c2c1c1ccccc1n2CC(O)CBr (centres undefined)	10	3%	6%	7%	14µM*	-25%	.
CCCCC(=O)Nc1cc2nn(-c3ccc(OC)cc3)nc2cc1C	-24	-1%	3%	0%	1µM*	?	24µM*
OC(Br)C(O)C(O)N1CCCc2ccccc21 (centres undefined)	.	.	.	.	-10%	.	.
O=C(NCc1ccccc1)C(c1cc2ccccc2o1)n1c(=O)c(-c2cc3ccccc3[nH]2)nc2ccccc21 (centres undefined)	.	.	.	.	38%	.	-4%
CCOc1ccc(CC(=O)Nc2c(C(=O)Nc3ccc(OC)cc3OC)oc3ccccc23)cc1	.	.	.	.	31%	.	19µM*
COc1cccc2c1cc1c(=O)n(CC(=O)NCc3ccco3)nc(C)n12	.	.	.	.	3.5µM*	.	?
SMILES	Giardia kill	B2AR arrestin	uPA surface inh	Mito fusion act	ClpP mod	p53 reactivator	ClpP validation
Cc1nc2ccccn2c1C(=O)Nc1ccc2c(c1)OCCO2	-6	-2%	-3%	3%	?	?	-2%
COc1cccc(C2C(C#N)=C(N)N(N(C)C)C3=C2C(=O)CC(C)(C)C3)c1 (centres undefined)	-10	0%	0%	-6%	.	1%	.
COc1cc(OC)c(/C=C/c2ccncn2)c(OC)c1	.	.	.	.	-11%	.	.
Cc1cc(=O)[nH]c2nnc(SCc3c(F)cccc3Cl)n12	.	.	.	.	-6%	.	.
CCc1cc2c(N3CCN(C(=O)c4ccco4)CC3)ncnc2s1	-2	0%	-3%	15%	2.8µM*	-6%	-1%
CCOC(=O)N1CCN(C(=O)c2ccc(S(=O)(=O)Nc3ccc(C)cc3)cc2)CC1	-4	5%	-12%	.	115%	-4%	-1%
c1ccc(Oc2cc(-n3cncn3)ncn2)cc1	-21	-2%	-1%	-39%	2.8µM*	?	0%
Cc1cccn2cc(-c3ccc(S(=O)(=O)N4CCOCC4)cc3)nc12	4	0%	-1%	0%	3.2µM*	1%	3.9µM*
Cc1cc(C)cc(C(=O)N(Cc2ccco2)c2c(N)n(Cc3ccccc3)c(=O)[nH]c2=O)c1	-9	0%	-1%	-5%	10µM*	-3%	-1%
CC(=O)Nc1ccc(S(=O)(=O)Oc2ccc(C(=S)N3CCC(O)CC3)cc2)cc1	3	-5%	-2%	-11%	1%	2%	.
Cc1cc(C)c2c(n1)nn1c(NCCCN(C)C)cc(C)nc21	7	0%	3%	-2%	-39%	6%	.
CCOC(=O)C1CCN(CC(C)(C)NS(=O)(=O)c2ccc(C)cc2)CC1	0	0%	1%	3.5µM*	-1%	-4%	.
CN(C)CC(CCCCC(CN(C)C)C(=O)c1ccccc1)C(=O)c1ccccc1 (centres undefined)	-27	-1%	10µM*	-8%	0%	?	.
CCCCNC(=S)N1CCN(CC)CC1	8	-1%	-7%	-1%	.	5%	.
CN(c1ccccc1C(=O)NC1CC2CCC1C2)S(=O)(=O)c1ccccc1 (centres undefined)	-20	0%	5%	10%	7.9µM*	-17%	-3%
CCCc1c2ccccc2nc2ccccc12	1	0%	1%	0%	7.1µM*	-5%	19µM*
